# Experimental data published in the supplement of paper PMC10498489.
# Hit rate of the full screen: of about 2,300 compounds, about 330 (14%) showed activity.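 The calls were made as follows: active = median modified Z-score above 1.96; inactive = 1.96 or below.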 A selection follows.
# Test system: HepG2 Srxn1-GFP reporter cells (+30 nM CDDO-Me)
# Assay: Srxn1-GFP intensity median modified Z-score relative to plate median; higher = stronger NRF2 / oxidative stress reporter activation, active = hit call of the paper
# Settings: 10 µM; exposure time: 24h
# Summary of the method: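 Values give the median, over replicates, of the modified Z-score of GFP intensity on each plate. HepG2 Srxn1-GFP BAC reporter cells were co-treated for 24 h with an NRF2 activator at 30 nM and compound at 10 μM (≤0.1% DMSO) in three replicate plates, then analysed per cell for cytoplasmic GFP on confocal images with at least 100 cells. Scaling used 1.4826 × median absolute deviation.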
row,SMILES,Srxn1-GFP intensity median modified Z-score
1,CC(=O)Oc1cccc2c1C(=O)c1c(OC(C)=O)cc(C(=O)O)cc1C2=O [euspeclibcmpd1072],4.68 (active)
2,CC(C)CC1NC(=O)C(CCCN)NC(=O)C(C(C)C)NC(=O)C(Cc2ccc(O)cc2)NC(CCC(=O)O)C(=O)NC(CC(N)=O)C(=O)C(Cc2ccccc2)NC(=O)C(Cc2ccccc2)NC(=O)C2CCCN2C(=O)C(Cc2ccccc2)NC1=O (stereo unspecified) [euspeclibcmpd1841],2.86 (active)
3,CCc1nn(CCCN2CCN(c3cccc(Cl)c3)CC2)c(=O)n1CCOc1ccccc1 [euspeclibcmpd461],8.98 (active)
4,CN1C(C(=O)N=c2cccc[nH]2)C(=O)c2sccc2S1(=O)=O (stereo unspecified) [euspeclibcmpd536],-0.404 (inactive)
5,CC(C)(C)NCC(O)COc1cccc2c1C[C@H](O)[C@H](O)C2 (stereo partly specified) [euspeclibcmpd814],0.0394 (inactive)
6,O=c1[nH]cnc2[nH]ncc12 [euspeclibcmpd15],0.378 (inactive)
7,O=C(O)C1[C@H]2C[C@H]3c4[nH]c5ccccc5c4CCN3C[C@@H]2CC[C@@H]1O (stereo partly specified) [euspeclibcmpd1655],-0.233 (inactive)
8,O=C(Oc1cccc2cccnc12)c1ccccc1Cl,1.65 (inactive)
9,NCCc1ccc(O)c(O)c1 [euspeclibcmpd2150],-1.01 (inactive)
10,CN1N=C(C(=O)NC2(C)CCS(=O)(=O)C2)CCC1=O (stereo unspecified),1.37 (inactive)
11,COC(=O)NN=Cc1c[n+]([O-])c2ccccc2[n+]1[O-] [euspeclibcmpd737],0.066 (inactive)
12,COc1cc(C=CC(=O)O)ccc1O [euspeclibcmpd1346],-0.142 (inactive)
13,CC(C)=CCc1c2c(c3occ(-c4ccc(O)c(O)c4)c(=O)c3c1O)C=CC(C)(C)O2 [euspeclibcmpd1728],156 (active)
14,O=C(C(=O)c1ccccc1)c1ccccc1,1.75 (inactive)
15,CCCC1O[C@@H]2CC3C4CC=C5CC(=O)C=CC5(C)C4[C@@H](O)CC3(C)[C@]2(C(=O)CO)O1 (stereo partly specified) [euspeclibcmpd352],-0.649 (inactive)
16,COC(=O)C(c1ccccc1Cl)N1CCc2sccc2C1 (stereo unspecified) [euspeclibcmpd599],-0.316 (inactive)
17,O=P(O)(O)C(O)(Cc1cccnc1)P(=O)(O)O [euspeclibcmpd2383],-0.244 (inactive)
18,CC(=O)OCC(=O)[C@@]1(O)CC[C@H]2[C@@H]3CCC4=CC(=O)CC[C@]4(C)[C@H]3C(=O)C[C@]21C,0.314 (inactive)
19,Cc1ccc(C(=O)Oc2cccc3cccnc23)cc1,0.989 (inactive)
20,O=C(Nc1nc(-c2ccc(F)c(F)c2)cs1)c1cc(F)c(F)cc1[N+](=O)[O-],0.285 (inactive)
21,C1CNCCN1 [euspeclibcmpd2044],5.44 (active)
22,Nc1ccc(S(=O)(=O)N=c2[nH]ccs2)cc1 [euspeclibcmpd281],-0.259 (inactive)
23,CCCOc1ccccc1-c1nc(=O)c2[nH]nnc2[nH]1 [euspeclibcmpd2036],-0.165 (inactive)
24,Cc1cccc(C(=O)O)c1O [euspeclibcmpd1013],-0.315 (inactive)

row,SMILES,Srxn1-GFP intensity median modified Z-score
1,COc1cc(NS(C)(=O)=O)ccc1N=c1c2ccccc2[nH]c2ccccc12 [euspeclibcmpd557],-1.65 (inactive)
2,Cc1cccc(Nc2ccccc2C(=O)O)c1C [euspeclibcmpd373],2.69 (active)
3,O=C(Nc1cccc(Oc2cnccn2)c1)c1cc2cc(F)ccc2[nH]1,1.62 (inactive)
4,CC(C)n1c(C=CC(O)CC(O)CC(=O)O)c(-c2ccc(F)cc2)c2ccccc21 (stereo unspecified) [euspeclibcmpd1968],3.35 (active)
5,CC(=O)CC(c1ccc([N+](=O)[O-])cc1)c1c(O)c2ccccc2oc1=O (stereo unspecified) [euspeclibcmpd502],-0.425 (inactive)
6,COc1ccc(/C=C/C(=O)c2ccc(O)cc2O)cc1 [euspeclibcmpd1445],1.77 (inactive)
7,CCC1CS/C(=N\c2ccc(Cl)c(Cl)c2)N1C(=O)CC1CC2CCC1C2 (stereo unspecified),1.31 (inactive)
8,COc1ccc2c(c1)CCC1C2CC[C@@]2(C)C1CC[C@@H]2O (stereo partly specified) [euspeclibcmpd2297],4.5 (active)
9,COC(=O)C1=C2C(=O)CC(C)C2C(O[C@@H]2O[C@H](CO)[C@@H](O)[C@H](O)[C@H]2O)OC1 (stereo partly specified) [euspeclibcmpd2225],-0.236 (inactive)
10,COC(=O)c1cc(-c2ccccc2)nc2ccccc12,1.89 (inactive)
11,NC[C@@H]1O[C@H](O[C@@H]2[C@@H](CO)OC(O[C@@H]3[C@@H](O)[C@H](N)C[C@H](N)[C@H]3OC3O[C@H](CN)[C@@H](O)[C@H](O)[C@H]3N)[C@@H]2O)[C@H](N)[C@@H](O)[C@@H]1O (stereo partly specified) [euspeclibcmpd206],0.688 (inactive)
12,COc1cc(O)c(C(C)=O)c(OC)c1 [euspeclibcmpd1575],-0.474 (inactive)
13,CCOc1cc2c(cc1/C=C/C(=O)N(C)C(C)c1ccc(-n3cncn3)cc1)OC(C)C2 (stereo unspecified),0.413 (inactive)
14,Oc1cc2c(cc1O)C1c3ccc(O)c(O)c3OCC1(O)C2 (stereo unspecified) [euspeclibcmpd1605],-0.437 (inactive)
15,Cc1cccc(Nc2ccccc2C(=O)O)c1C,0.337 (inactive)
16,NC(C(=O)C(=O)O)C(O)O (stereo not drawn) [euspeclibcmpd1337],-0.207 (inactive)
17,COc1ccc2c(c1OC)OC[C@@H](c1ccc(OC)c(OC)c1OC)C2 [euspeclibcmpd1365],0.0257 (inactive)
18,COC(=O)C1=C(C)N=C(C)C(C(=O)OCC(C)C)C1c1ccccc1[N+](=O)[O-] (stereo not drawn) [euspeclibcmpd766],10.8 (active)
19,NCCc1ccc(O)c(O)c1 [euspeclibcmpd2286],9.36 (active)
20,CCc1ccc2c(O)c3c(O)c4c(c(O)c3cc2c1C(=O)OC)C(=O)C=CC4=O [euspeclibcmpd1950],1.63 (inactive)
21,O=C(O)CCC(=O)OC[C@@H](NC(=O)C(Cl)Cl)[C@H](O)c1ccc([N+](=O)[O-])cc1 [euspeclibcmpd2230],-0.0902 (inactive)
22,O=c1c(O)cc2c(O)oc3c(=O)c(O)cc4c(O)oc1c2c43 [euspeclibcmpd1077],0.204 (inactive)
23,Cn1c(=O)c2c(ncn2CC2OCCO2)n(C)c1=O [euspeclibcmpd483],-0.13 (inactive)
24,CCC(=O)O[C@]1(C(=O)CCl)[C@@H](C)CC2C3CC=C4CC(=O)C=C[C@]4(C)[C@@]3(F)[C@@H](O)C[C@@]21C (stereo partly drawn) [euspeclibcmpd633],0.492 (inactive)

row,SMILES,Srxn1-GFP intensity median modified Z-score
1,CCC(C)C(=O)O[C@H]1C[C@H](O)C=C2C=C[C@H](C)[C@H](CC[C@@H](O)C[C@@H](O)CC(=O)O)C21 (stereo partly specified) [euspeclibcmpd2392],-0.0232 (inactive)
2,O=c1[nH]c(O)cn1/N=C/c1ccc([N+](=O)[O-])o1 [euspeclibcmpd209],0.292 (inactive)
3,CN[C@H](CC(C)C)C(=O)NC1C(=O)N[C@@H](CC(N)=O)C(=O)N[C@H]2C(=O)Nc3c(O)[nH]c(c(O)[nH]c(=C(O)O)c4cc(O)cc(O)c4c4cc3ccc4O)[C@H](O)c3ccc(c(Cl)c3)Oc3cc2cc(c3O[C@@H]2OC(CO)[C@@H](O)[C@H](O)[C@H]2O[C@H]2C[C@](C)(N)[C@H](O)[C@H](C)O2)Oc2ccc(cc2Cl)[C@H]1O (stereo partly specified) [euspeclibcmpd319],0.197 (inactive)
4,CSc1nc2cc(Cl)c(Oc3cccc(Cl)c3Cl)cc2[nH]1 [euspeclibcmpd1225],4.92 (active)
5,COc1ccc(-c2coc3cc(O)ccc3c2=O)c(OC)c1 [euspeclibcmpd1838],1.83 (inactive)
6,OC[C@@H](O)[C@@H](O)[C@@H](O)[C@H](O)[C@@H](O)CO [euspeclibcmpd1702],-0.744 (inactive)
7,CCC[C@@H]1C[C@@H](C(=O)N[C@@H]([C@H]2O[C@H](SC)[C@H](O)[C@@H](O)[C@H]2O)[C@@H](C)O)N(C)C1,1.1 (inactive)
8,CC(C)C(N)C(=O)OCC(CO)OCn1cnc2c(=O)[nH]c(=N)[nH]c21 (stereo not drawn) [euspeclibcmpd624],-0.125 (inactive)
9,COc1cc2occ(-c3ccccc3)c(=O)c2c(OC)c1C [euspeclibcmpd2367],3.02 (active)
10,Cc1nnc(SC=C2CSC3C(NC(=O)Cn4cnnn4)C(=O)N3C2C(=O)O)s1 (stereo unspecified) [euspeclibcmpd2337],0.336 (inactive)
11,S=c1[nH]cnc2[nH]cnc12 [euspeclibcmpd183],59.5 (active)
12,CC(C)COCC(CN(Cc1ccccc1)c1ccccc1)N1CCCC1 (stereo unspecified) [euspeclibcmpd972],-0.387 (inactive)
13,CCN(CC)CCOC(=O)C(c1ccccc1)c1ccccc1 [euspeclibcmpd520],0.792 (inactive)
14,CC(=O)NC(CCC(N)=O)C(=O)O (stereo unspecified) [euspeclibcmpd1028],-0.425 (inactive)
15,N#Cc1ccc(C(c2ccc(C#N)cc2)n2cncn2)cc1 [euspeclibcmpd693],-0.19 (inactive)
16,O=C(O)CS [euspeclibcmpd2222],-0.181 (inactive)
17,CC1(C)SC2C(NC(=O)C(N)c3ccc(O)cc3)C(=O)N2[C@H]1C(=O)O (stereo partly specified) [euspeclibcmpd23],-0.305 (inactive)
18,CSC1(CNC(=O)Nc2cnn(C)c2Cl)CC1,1.35 (inactive)
19,COc1ccc2c(c1)OC/C(=C\c1ccc(OC)c(O)c1)C2=O [euspeclibcmpd1638],19.3 (active)
20,Cc1onc(-c2ccccc2)c1C(=O)NC1C(=O)N2C1SC(C)(C)C2C(=O)O (stereo unspecified) [euspeclibcmpd2397],-0.382 (inactive)
21,CC(C)NS(=O)(=O)C1CCN(C(=O)CCS(=O)(=O)C2CCCC2)C1 (stereo unspecified),1.14 (inactive)
22,O=C(O)c1cc(=O)[nH]c(=O)[nH]1 [euspeclibcmpd1192],-0.551 (inactive)
23,CCc1cccc2c(C(=O)COC(=O)c3c4c(nc5ccccc35)CCC(C(C)(C)C)C4)c[nH]c12 (stereo unspecified),1.73 (inactive)
